PubChem BioAssay
“And” between values parts separate entries of the source, which are not always exact repeats. Identical values can stand only once. The source made the active and inactive calls.

Legend:
[1] = optical density shifts of acrAB sulA E. coli – strain DRC41, OD650, 48 h, E. coli filamentation inducer project, primary screen (AID 1152); conditions: higher = more signal, called active from +8 up or from −8 down;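 note: E. coli MC1000 strain DRC41 lacking acrAB efflux pump and sulA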
[2] = probe aLefty1 binding on compound microarray – biochemical, small-molecule microarray, 635/667 nm fluorescence, primary screen (AID 1153); conditions: higher = more signal;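 note: score merges spot fluorescence with signal-to-noise ratio from the scanned slide images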
[3] = plasmodial surface anion channel blockers, osmotic lysis – cell-based, P. falciparum Indochina, OD700, 1 h, primary screen (AID 1154); conditions: P. falciparum Indochina infected RBC osmotic lysis, higher = more signal, called active from +8 up or from −8 down
[4] = plasmodial surface anion channel blockers, osmotic lysis – cell-based, P. falciparum Indochina, OD700, 2 h, primary screen (AID 1155);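 note: lysis reports solute entry through the parasite surface anion channel PSAC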; conditions: P. falciparum Indochina infected erythrocytes, higher = more signal, called active from +8 up or from −8 down
[5] = changes in parasitized red cell lysis, either direction – P. falciparum Indochina, OD700, 3 h, PSAC antagonist project, primary screen (AID 1156); conditions: P. falciparum-infected erythrocytes, osmotic lysis, higher = more signal, called active from +8 up or from −8 down
[6] = plasmodial surface anion channel blockers, osmotic lysis – cell-based, P. falciparum Indochina, OD700, 18 h, primary screen (AID 1157); conditions: P. falciparum Indochina infected erythrocytes, osmotic lysis OD700, 18 h; higher = more signal, called active from +8 up or from −8 down
[7] = S6 kinase pathway phospho-S6 level changes – cell-based, A549, cytoblot, luminescence, serum-stimulated, primary screen (AID 1158); conditions: 5 h, higher = more signal;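 note: serum-stimulated A549 lung adenocarcinoma cells; signal is phosphorylated S6 detected by cytoblot immunostaining with HRP secondary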
[8] = target: NADPH oxidase 2 (Homo sapiens) (UniProt P04839); experiment: compounds shifting NOX2 Amplex Red fluorescence – cell-based, HEK293-NOX2, PMA-stimulated, NOX inhibitor project, primary screen (AID 1159); conditions: 45 min, higher = more signal, called active from +8 up or from −8 down; note: test concentration not given here
Sequence of NADPH oxidase 2 (Homo sapiens) (P04839 whole entry, looked up): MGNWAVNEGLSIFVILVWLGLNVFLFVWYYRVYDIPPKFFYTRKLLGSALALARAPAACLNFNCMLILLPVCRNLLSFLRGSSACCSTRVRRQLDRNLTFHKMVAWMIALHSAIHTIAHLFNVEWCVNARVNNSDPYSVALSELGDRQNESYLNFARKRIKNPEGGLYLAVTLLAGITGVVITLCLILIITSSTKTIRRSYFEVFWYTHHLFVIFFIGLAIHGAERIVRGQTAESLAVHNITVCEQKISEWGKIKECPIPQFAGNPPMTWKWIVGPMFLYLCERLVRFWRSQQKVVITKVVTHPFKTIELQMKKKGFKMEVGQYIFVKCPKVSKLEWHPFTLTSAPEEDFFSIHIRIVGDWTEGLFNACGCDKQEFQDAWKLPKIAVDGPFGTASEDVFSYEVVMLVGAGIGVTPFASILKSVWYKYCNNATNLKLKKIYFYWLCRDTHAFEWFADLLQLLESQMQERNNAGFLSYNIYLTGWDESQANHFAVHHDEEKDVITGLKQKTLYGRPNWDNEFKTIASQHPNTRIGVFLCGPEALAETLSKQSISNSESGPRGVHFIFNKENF

[9] = target: NADPH oxidase 4 (Homo sapiens) (UniProt Q9NPH5); experiment: compounds shifting NOX4 Amplex Red fluorescence – cell-based, HEK293-NOX4, tetracycline-induced, NOX inhibitor project, primary screen (AID 1160); conditions: HEK293-NOX4, Amplex Red H2O2 fluorescence, 45 min; higher = more signal, called active from +8 up or from −8 down
Sequence of NADPH oxidase 4 (Homo sapiens) (Q9NPH5 whole entry, looked up): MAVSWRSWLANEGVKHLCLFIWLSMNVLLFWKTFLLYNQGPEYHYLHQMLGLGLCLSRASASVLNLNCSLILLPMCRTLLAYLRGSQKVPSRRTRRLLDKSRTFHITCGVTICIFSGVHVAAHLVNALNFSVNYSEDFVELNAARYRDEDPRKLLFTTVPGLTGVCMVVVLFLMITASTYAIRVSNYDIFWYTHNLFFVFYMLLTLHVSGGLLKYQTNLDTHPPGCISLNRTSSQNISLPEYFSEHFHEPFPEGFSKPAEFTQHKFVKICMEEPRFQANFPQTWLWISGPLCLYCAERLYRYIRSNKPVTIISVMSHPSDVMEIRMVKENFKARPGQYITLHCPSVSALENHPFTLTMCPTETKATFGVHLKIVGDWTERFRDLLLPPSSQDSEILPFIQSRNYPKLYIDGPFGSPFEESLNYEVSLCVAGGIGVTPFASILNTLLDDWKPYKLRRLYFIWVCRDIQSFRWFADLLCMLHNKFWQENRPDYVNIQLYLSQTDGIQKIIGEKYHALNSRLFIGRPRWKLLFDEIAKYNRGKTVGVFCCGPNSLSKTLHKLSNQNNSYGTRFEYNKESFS

[10] = target: NADPH oxidase 5 (Homo sapiens) (UniProt Q96PH1); experiment: compounds shifting NOX5 Amplex Red fluorescence – cell-based, HEK293-NOX5, NOX inhibitor project, primary screen (AID 1161); conditions: HEK293-NOX5, ionomycin, 45 min, higher = more signal
Sequence of NADPH oxidase 5 (Homo sapiens) (Q96PH1 whole entry, looked up): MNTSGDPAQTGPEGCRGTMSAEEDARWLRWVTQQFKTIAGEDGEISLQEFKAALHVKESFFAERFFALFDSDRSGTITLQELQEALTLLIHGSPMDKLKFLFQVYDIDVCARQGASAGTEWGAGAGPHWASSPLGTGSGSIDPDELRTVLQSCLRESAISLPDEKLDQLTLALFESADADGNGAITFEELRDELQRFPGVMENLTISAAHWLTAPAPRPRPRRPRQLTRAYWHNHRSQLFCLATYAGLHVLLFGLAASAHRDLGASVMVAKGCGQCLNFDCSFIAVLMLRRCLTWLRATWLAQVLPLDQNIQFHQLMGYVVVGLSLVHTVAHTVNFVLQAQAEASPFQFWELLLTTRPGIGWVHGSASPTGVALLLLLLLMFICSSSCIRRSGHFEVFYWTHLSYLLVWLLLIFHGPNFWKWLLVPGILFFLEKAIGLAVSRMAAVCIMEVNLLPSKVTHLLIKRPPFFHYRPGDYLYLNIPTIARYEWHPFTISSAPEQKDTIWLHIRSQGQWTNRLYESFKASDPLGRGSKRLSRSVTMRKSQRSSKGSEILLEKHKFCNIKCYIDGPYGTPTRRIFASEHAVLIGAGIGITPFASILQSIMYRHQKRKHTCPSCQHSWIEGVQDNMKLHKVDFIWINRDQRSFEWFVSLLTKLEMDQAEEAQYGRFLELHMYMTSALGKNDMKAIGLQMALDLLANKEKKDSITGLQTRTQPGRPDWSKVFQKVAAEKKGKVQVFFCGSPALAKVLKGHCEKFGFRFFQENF

[11] = compound effects on lung adenocarcinoma cell viability – A549, calcein-AM fluorescence, 48 h, basal, profiling panel (AID 1162); conditions: higher = more signal; note: test concentration not given here
[12] = compound effects on differentiated 3T3-L1 adipocyte viability – cell-based, 3T3-L1 adipocytes, calcein-AM fluorescence, 48 h, basal, profiling panel (AID 1163); conditions: 3T3-L1 adipocytes viability, higher = more signal; note: test concentration not given here
[13] = compound effects on hepatocellular carcinoma cell viability – HepG2, calcein-AM fluorescence, 48 h, basal, profiling panel (AID 1164); conditions: higher = more signal; note: test concentration not given here
[14] = compound effects on multiple myeloma cell viability – MM1S, calcein-AM fluorescence, 48 h, basal, profiling panel (AID 1165); conditions: higher = more signal; note: test concentration not given here
[15] = calcein-AM signal in unstimulated myeloma cells – cell-based, calcein-AM fluorescence, 48 h, PK04 Diversity Set, profiling panel (AID 1166); conditions: RPMI8226 myeloma viability, higher = more signal;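 note: cells grown under basal conditions without added stimulus; test concentration not given here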
[16] = JC-1 mitochondrial signal, unstimulated HepG2 cells – cell-based, JC-1 fluorescence, 24 h, 100 nL compound, profiling panel (AID 1167); conditions: HepG2 mitochondrial potential, higher = more signal; note: test concentration not given here
[17] = JC-1 mitochondrial signal, unstimulated adipocytes – cell-based, JC-1 fluorescence, 3T3-L1 adipocytes, 24 h, 100 nL compound, profiling panel (AID 1168); conditions: JC-1 mitochondrial fluorescence, higher = more signal, called active from +8 up or from −8 down; note: test concentration not given here
[18] = JC-1 mitochondrial signal, unstimulated myeloma cells – cell-based, JC-1 fluorescence, RPMI8226, 24 h, 100 nL compound, profiling panel (AID 1169); conditions: JC-1 mitochondrial potential fluorescence, higher = more signal; note: test concentration not given here
[19] = JC-1 mitochondrial signal, unstimulated MM1S myeloma – cell-based, JC-1 fluorescence, 24 h, 100 nL compound, profiling panel (AID 1170); conditions: MM1S mitochondrial potential, higher = more signal; note: test concentration not given here
[20] = resazurin metabolic signal in A549 cells – cell-based, resazurin fluorescence, 24 h, PK04 Diversity Set, profiling panel (AID 1171); conditions: A549 viability, higher = more signal, called active from +8 up or from −8 down; note: test concentration not given here

Structure (SMILES)	z-score [1]	composite z-score [2]	z-score [3]	z-score [4]	z-score [5]	z-score [6]	z-score [7]	z-score [8]	z-score [9]	z-score [10]	z-score [11]	z-score [12]	z-score [13]	z-score [14]	z-score [15]	z-score [16]	z-score [17]	z-score [18]	z-score [19]	z-score [20]
COC(=O)[C@@]1(Cc2ccccc2)[C@H]2c3cc(C(=O)N(C)C)n(Cc4ccc(C)c(F)c4F)c3C[C@H]2CN1C(=O)c1ccccc1	-1.18 (inactive) and -1.91 (inactive)	0.476 and 0.712	2.54 (inactive) and 4.12 (inactive)	-0.6 (inactive) and 1.2 (inactive)	0.425 (inactive) and 0.306 (inactive)	-1.34 (inactive) and 1.21 (inactive)	1.16 and 0.782	-3.14 (inactive) and 0.452 (inactive)	-4.83 (inactive) and -1.66 (inactive)	-5.5 and -1.88	-3.17 and -1.66	0.42 and 0.702	-2.78 and -1.77	-3.27 and -3.16	-4.73 and -4.71	-2.92 and -1	-1.35 (inactive) and -1.29 (inactive)	-0.926 and -0.872	-3 and -1.7	-3.06 (inactive) and -1.94 (inactive)
CN1C(=O)C2CC=C([C@H]3Oc4ccccc4S(=O)(=O)N4CCC[C@@H]34)CC2C1=O (stereo not given in full)	-0.92 (inactive) and -0.225 (inactive)	-0.186 and -0.193	0.35 (inactive) and 0.829 (inactive)	0.542 (inactive) and 0.41 (inactive)	-0.0363 (inactive) and 0.15 (inactive)	0.354 (inactive) and 0.133 (inactive)	-0.395 and -0.53	0.514 (inactive) and -0.289 (inactive)	-1.36 (inactive) and -1.47 (inactive)	-1.31 and -1.46	-0.657 and 0.15	-0.109 and 0.323	-0.926 and -0.369	0.49 and 0.288	-0.177 and -0.215	-0.649 and 0.00971	0.243 (inactive) and 0.347 (inactive)	0.439 and 0.341	0.123 and -0.0296	0.0976 (inactive) and -0.125 (inactive)
COc1ccc(COC(=O)NN=C2C[C@@H](O)[C@@H](O)[C@@H]3[C@@H]4C(=O)N(C(C)(C)C)C(=O)[C@@H]4CC[C@H]23)cc1	0.91 (inactive)	0.0169	1.91 (inactive)	-1.4 (inactive)	0.708 (inactive)	-1.93 (inactive)	1.25	-0.818 (inactive)	0.00608 (inactive)	-1.43	0.894	0.377	0.89	-0.156	0.0186	-0.206	1.14 (inactive)	0.704	-0.527	-0.581 (inactive)
CCOC(=O)[C@H](CC(C)C)NC(=O)CCC1CC(OC(=O)NCc2cccc3ccccc23)CC2(CCCC(COC(=O)NCc3ccccc3)O2)O1 (stereo not given in full)	-0.42 (inactive)	-0.393	0.56 (inactive)	-0.166 (inactive)	-1.33 (inactive)	0.097 (inactive)	-0.194	0.209 (inactive)	0.0251 (inactive)	0.281	0.531	-0.172	-0.435	0.184	0.0523	2.45	0.472 (inactive)	0.0897	-0.717	0.586 (inactive)
